Results: PubChem BioAssay AID1578 (Sanford-Burnham Center for Chemical Genomics, 2009)
The campaign covered roughly 290,000 compounds. About 3,000 (1%) were called active. The list comes from a sample in which actives are over-represented; it also holds similar structures and randomly drawn compounds. Values without a mark were called inactive. Cut-off read from the data, not from the text of the source: active = inhibition mostly above about 36% (no sharp cut-off); inactive = mostly below about 34%.

Test: NOD1 signaling inhibitors, primary screen, cell-based, luminescence, uHTS (AID 1578);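 note: HEK-293T reporter cells stimulated with the NOD1 agonist gamma-tri-DAP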
Details: NOD1-driven NF-kB luciferase reporter cells, at 4 µM, hits give high values

SMILES	inhibition
COc1cc(/C=C2\COC/C(=C\c3ccc(O)c(OC)c3)C2=O)ccc1O	0%
COc1ccc(CC(=O)Nc2ncc([N+](=O)[O-])s2)cc1OC	-65%
CC(C)OCCCNC(=O)c1cc(-c2cccnc2)nc2ccccc12	-6.7%
CCn1cc(C(=O)OCC(=O)c2cc(C)n(-c3ccccc3F)c2C)c(=O)c2ccc(C)nc21	10.8%
COc1cccc(/C=N/Nc2ccc([N+](=O)[O-])cc2)c1O	-2.8%
C/C(=N\Nc1ncc(Cl)cc1Cl)c1ccc(C#N)cc1	-40.4%
N#Cc1ccc(C(=O)NCC2CCCCC2)cc1	0.9%
O=C(NNC(=O)c1ccccc1OCc1ccccc1Cl)c1csc(N2CCOCC2)n1	96.3% (active)
COc1ccccc1/C=C/CN1CC(C)OC(C)C1 (centres undefined)	-19.9%
c1ccc(Oc2cnc3ccccc3n2)cc1	13.1%
c1ccc2nc(-c3ccc(N4CCOCC4)cc3)ccc2c1	11%
Cc1c(C(=O)N2CCCCC2)nn(-c2ccc(Cl)cc2)c(=O)c1C#N	-10.3%
Cc1c(Cl)cccc1NC(=O)Nc1c(C)n(C)n(-c2ccccc2)c1=O	-22.5%
CN1CCN(C(c2ccc(C(F)(F)F)cc2)c2ccc3cccnc3c2O)CC1 (centres undefined)	23.8%
CCCCOC(=O)C1C2C=C[C@]3(CN(C(C)c4ccc(OC)cc4)C(=O)[C@H]13)O2 (some centres undefined)	11.8%
COc1ccc(NC(=O)CSc2[nH]c(=O)cc(C)c2C#N)cc1OC	-23.7%
Cc1ccc(C(=O)CSc2ncnc3sc4c(c23)CCCC4)cc1	31%
CCC(=O)Nc1nc2nc(C)cc(=O)n2[nH]1	57.1% (active)
COC(=O)[C@@H](NC(=O)NCc1cccs1)C(C)C	8.6%
Cc1ccc(SCC(=O)N2N=CCC2c2ccccc2)cc1 (centres undefined)	-19.9%
CCOc1ccc(CCNC(=O)c2cc3sccc3n2CC)cc1OCC	49.7% (active)
Cc1ccc2c(c1)c(=O)c1c3n2CCN(C(=O)CCl)C3CC1 (centres undefined)	105% (active)
Cc1ccc(CNS(=O)(=O)c2ccc3c(c2)NC(=O)C(C)S3)cc1 (centres undefined)	16.1%
Cc1ccc(C(=O)CSc2nnc3ccccn23)c(C)c1	18.8%
COc1ccc(NC(=O)CSc2ccc(-c3sc(C)nc3C)nn2)cc1	-17.2%

SMILES	inhibition
Fc1c(F)c(F)c(N/N=C/c2c[nH]c3ccccc23)c(F)c1F	87.4% (active)
COc1ccc2nc(N/C(N)=N/C(=S)Nc3ccccc3)nc(C)c2c1	29.9%
CCCCCNC(=O)C(=O)C1C(=O)Nc2ccccc21 (centres undefined)	0.6%
Cc1ccc(-c2nc3cnccn3c2Nc2c(C)cccc2C)o1	71% (active)
COc1ccc(OC)c(C2=NS(=O)(=O)N(C)C(C(=O)N3CCC4(CC3)OCCO4)=C2)c1	-6.5%
COc1ccc(NC(=O)N2CCC(O)(c3cccnc3)CC2)c(OC)c1	15.9%
Cc1nnc(NC(=O)c2sc3ccccc3c2Cl)s1	-46.1%
CCc1ccc(OCC(=O)N/N=C(\C)c2ccccc2OC(F)F)cc1	-2.9%
O=C(O)Cc1cc(I)c(Oc2ccc(O)c(I)c2)c(I)c1	-16.4%
Clc1ccc(NNc2ccnc3cc(Cl)ccc23)cc1	-35.6%
CCCNC(=O)c1ccc(N2CCC3(CC2)CC(c2ccccc2)=NO3)c(NC(=O)c2cccc(C)c2)c1	43.2%
N#C/C(=C(/O)COC(=O)c1cccnc1Cl)c1nc2ccccc2[nH]1	-23.4%
C/C(=N\N=C(/N)SC1CC(=O)N(c2ccc(Cl)cc2)C1=O)c1cccs1 (centres undefined)	-4.8%
O=C(CCCc1ccccc1)NCCCc1ccccc1	-23.7%
Cc1ccccc1Cn1nc(C)c(NC(=O)/C=C/c2cnn(C)c2C)c1C	-19.1%
Cc1cccc(NC(=S)N/N=C/c2cccn2Cc2ccc(F)cc2)c1	23.3%
CCN(CC)c1ccc(/C=N/NC(=O)Nc2nonc2N)cc1	58.7% (active)
FC(F)(F)c1cnc(NNC(=S)Nc2ccc(Cl)cc2)c(Cl)c1	104% (active)
CC1(C)Oc2nc3ccccc3n2/C1=C\C#N	42% (active)
O=C(NCc1ccccc1)c1c(Cl)nc(Cl)c(Cl)c1Cl	54.5% (active)
CCCCCn1c2c(c(=N)c3ccccc31)CCC2	-13.6%
CCOC(=O)N1CCN(C(=O)CSCC(=O)Nc2nc(-c3ccccc3)cs2)CC1	-14%
CCNC(=S)N/N=C1\C(=O)c2cccc3cccc1c23	47.8%
COc1ccc(NC(=S)NC(NC(C)=O)C(Cl)(Cl)Cl)c([N+](=O)[O-])c1 (centres undefined)	-5.3%
O=C(O)c1ccccc1C(=O)Nc1cccc([N+](=O)[O-])c1	-0.9%

SMILES	inhibition
COc1cc(CNc2cccc(C(=O)O)c2)cc(Br)c1OCC(=O)NC(C)(C)C	94.3% (active)
Cc1ccc(CCNC(=O)CN(C)S(=O)(=O)c2ccc3c(c2)n(C)c(=O)c(=O)n3C)cc1	-2.1%
COc1cc(NC(=O)CSc2nccc(=O)[nH]2)c(C)cc1[N+](=O)[O-]	-24.5%
O=C(NC1CCCCC1)c1ccc(S(=O)(=O)c2ccccc2)cc1	18%
FC(F)(F)c1cc(Oc2ccc(Cl)cc2)ncc1-c1nnc(-c2ccc(Cl)cc2)o1	-6.5%
CC1=NCCN1S(=O)(=O)c1cc([N+](=O)[O-])ccc1Cl	-40.2%
CC(=O)Nc1cccc(NC(=O)c2ccc([N+](=O)[O-])cc2Cl)c1	-5.3%
Cc1cc(C(=O)CN2C(=O)C(=O)N(Cc3ccccc3)C2=O)c(C)n1CC1COc2ccccc2O1 (centres undefined)	27.8%
O=S(=O)(NCc1ccc(F)cc1)c1ccc(-n2cnnn2)cc1	-14.1%
COc1cc(C=C(c2nc3ccccc3s2)c2nc3ccccc3s2)ccc1O	7.4%
O=c1oc2ccccc2c(O)c1Cc1cc(Cl)c2cccnc2c1O	62.6% (active)
Cc1cccc(CS(=O)(=O)c2ncc(Cl)c(C(=O)NCc3ccccc3)n2)c1	34.5%
COc1ccccc1N1CCN(C(=O)CSc2nc3ccccc3nc2N2CCCCC2)CC1	8.8%
CCCC(=O)c1ccc2c(c1)OCCO2	1.3%
CC(C)Cc1ccc(C(C)C(=O)O)cc1 (centres undefined)	-13.2%
COc1ccc(N2CCN(C(=O)c3cc(=O)c4cc(C)c(C)cc4o3)CC2)cc1	-10.3%
COc1cc(/C=N/Nc2cccc3cccnc23)cc(OC)c1O	50.8% (active)
CCOc1ccc(-c2c(C)sc3nc[nH]c(=O)c23)cc1	-20.6%
NC(=O)C1CCN(c2nc(C3CC3)nc3c2nnn3Cc2ccccc2Cl)CC1	10.7%
COc1cc(C=Nc2cccc(C)c2)c(O)c([N+](=O)[O-])c1	-20.1%
CC(NC(=O)Cn1nc(C(=O)O)c2ccccc2c1=O)C12CC3CC(CC(C3)C1)C2 (centres undefined)	-19.8%
N=c1oc2ccc(Cl)cc2cc1C(=O)Nc1ccc(F)cc1	-7.8%
O=C(N/N=C/c1ccc(OCC(=O)N2CCOCC2)cc1)c1ccccc1Cl	-15.5%
COc1ccc(-n2c(SCC(=O)Nc3cccc(C(=O)O)c3)nnc2-c2ccco2)cc1	-20.2%
COc1cc(/C=N/Nc2snc(SC)c2C#N)cc(OC)c1OC	68.9% (active)

SMILES	inhibition
COc1ccc(OC)c(NC(=O)Cc2c(C(=O)O)n(C)c3ccccc23)c1	-25.2%
CC(Sc1n[nH]c(N)n1)C(=O)NC1CCCCC1C (centres undefined)	-7.3%
Cc1ccc2nc(-c3ccccn3)cc(C(=O)NCCc3ccc(F)cc3)c2c1	-8.3%
c1coc(CNc2nc3ccccc3n2CCN2CCOCC2)c1	43.1% (active)
Cc1[nH][nH]c(=O)c1C(c1c(C)[nH][nH]c1=O)c1cn(Cc2ccccc2Cl)c2ccccc12	83.9% (active)
COc1cc(O)c2c(c1)OC(C)(C)CC2=O	5.2%
O=C(COc1ccc(Cl)cc1)NCCCn1ccnc1	-7.5%
COc1ccc(/C(O)=C2/C(=O)C(=O)N(c3ccccn3)C2c2ccc(C(C)C)cc2)cc1 (centres undefined)	-7.2%
Cc1cccc(CSC(Nc2ccc(F)cc2)=C(C#N)C#N)c1	83.7% (active)
CN1CCN(CC(=O)N2c3ccccc3C(=O)Nc3cccnc32)CC1	-42.1%
COc1ccccc1CNC(=O)c1cc(C(=O)CC(C)C)c[nH]1	-11%
Cc1c(CCO)c(=O)n2c([nH]c3ccccc32)c1C#N	1.6%
N#CCCN(C(=O)Nc1ccc(Cl)cc1)c1ccccc1	-13%
O=C(Nc1cc(Sc2ccccn2)cc([N+](=O)[O-])c1)c1ccc([N+](=O)[O-])cc1	45.6%
CCn1c(CNC(=O)Cc2ccc(OC)cc2)nnc1SCC(=O)Nc1nccs1	-10.4%
CCOC(=O)c1c(NC(=O)C(=O)N/N=C/c2ccc(O)c(OC)c2)sc2c1CCCCC2	81.2% (active)
NS(=O)(=O)c1cccc(NC(=O)c2cc(=O)c3ccccc3o2)c1	-9.2%
O=C(c1cc2ccccn2n1)N1CCN(c2cccc(C(F)(F)F)c2)CC1	19.8%
CCCCNS(=O)(=O)c1ccc2nc(SCC(=O)Nc3ccccc3)[nH]c2c1	-15.3%
Cc1[nH][nH]c(=O)c1/C=N/N1CCOCC1	-39.8%
Cc1ccc(S(=O)(=O)N2CCN(C(=O)CSc3nnc(-c4ccco4)o3)CC2)cc1	-19%
C=CCn1c2ccccc2c2nnc(SCCN3CCCCC3)nc21	33.2%
NS(=O)(=O)c1ccc(NCc2cc(Cl)ccc2OCc2ccc(F)cc2)cc1	27.2%
CCOC(=O)c1c(C)c2c(=O)[nH]cnc2n1-c1ccccc1	32.5% (active)
